Among all 52,000 compounds or so, about 4,300 (8.3%) were called active. The full list was thinned out, with actives kept by preference. Unmarked numbers belong to inactive results. No stated cut-off is given here; in the data, active means survival mostly below about 52% (no sharp cut-off); inactive means mostly above about 56%.
Tested on: DeltatarO mutant
Test: growth inhibition of S. aureus wild type versus tarO mutant, primary screen, teichoic acid synthesis inhibitors, RN4220, OD600 (AID 463173)
Conditions: OD600, 18 h, hits give low values, screened at 18.75 µg/mL (by protocol)

In order of falling survival:
1. O=C(CSc1nc2ccsc2c(=O)n1Cc1ccccc1F)NCc1ccccc1  122%
2. O=C(COCc1cc(-c2cccs2)on1)NCc1cccc(Cl)c1  117%
3. CCOC(=O)c1ccc(N2C(=O)Cc3cc(OCC)c(OCC)cc3C2c2ccccc2)cc1 (stereo not drawn)  117%
4. Cc1ccc(NC(=O)C2CCCN2S(=O)(=O)c2ccc3c(c2)n(C)c(=O)c(=O)n3C)cc1C (stereo not drawn)  115%
5. COC(=O)c1ccccc1NC(=O)c1nc(S(=O)(=O)Cc2ccccc2F)ncc1Cl  110%
6. CC(=O)Nc1ccccc1-c1nc2ccccc2n(CC(=O)c2ccc(C)c(C)c2)c1=O  104%
7. CCOC(=O)c1cc2c(ccn2-c2ccc(F)cc2)n1CC(=O)c1ccc2c(c1)OCCO2  100%
8. COc1ccccc1NC(=O)C(C#N)Cc1cc2cc(C)cc(C)c2[nH]c1=O (stereo not drawn)  98%
9. S=C(NC12CC3CC(CC(C3)C1)C2)N1CCOCC1  98%
10. CC(Oc1ccc(Br)cc1)C(=O)N(Cc1nc(-c2ccccc2)no1)C(C)C (stereo not drawn)  97%
11. CC(=O)c1ccc(N2CCN(c3ncnc4c3c(-c3ccccc3)cn4-c3ccc(Cl)cc3)CC2)cc1  91%
12. COCCCNC(=O)CS(=O)Cc1nc(-c2cccc(C)c2)oc1C (stereo not drawn)  90%
13. CCN(C(=O)C1CCN(S(=O)(=O)c2ccc3c(c2)CCCN3C(C)=O)CC1)c1cccc(C)c1  88%
14. Cc1nc2c(Cl)cc(Cl)cc2[nH]1  88%
15. Cc1ccc(NC(=O)C2CCCN2S(=O)(=O)c2ccc3c(c2)n(C)c(=O)c(=O)n3C)cc1 (stereo not drawn)  87%
16. CCC(C)NC(=O)c1cn(CC)c2ccc(S(=O)(=O)N3CCCCC3)cc2c1=O (stereo not drawn)  84%
17. CC(=O)Nc1ccc(C)cc1-c1nc2ccccc2n(CC(=O)c2ccc(Cl)cc2)c1=O  82%
18. CCCCNC(=O)c1ccc2c(=O)n(-c3ccccc3)c(=O)[nH]c2c1  80%
19. CCCN1CCN(CCCNC(=O)c2cc3c(=O)[nH]c4ccccc4c3s2)CC1  79%
20. CC(C)NC(=O)c1ccc2c(c1)nnn2C  78%
21. O=C(CN1C(=O)CCc2cc(S(=O)(=O)N3CCCCC3)ccc21)NCc1ccc(Cl)cc1  78%
22. Cc1ccc(COC(=O)c2[nH]c3c(c2C)C(=O)CC(c2ccc(N(C)C)cc2)C3)cc1 (stereo not drawn)  77%
23. CC(=O)Nc1ccccc1-c1nc2ccccc2n(CC(=O)c2ccc(Br)cc2)c1=O  76%
24. Cc1ccc2cc(CN(C(=O)c3cccc(Cl)c3)c3ccccc3)c(=O)[nH]c2c1  74%
25. O=C(Nc1ccccc1F)c1nc(SCc2ccccc2F)ncc1Cl  73%
26. COc1ccc(NC(=O)c2nc(SCc3ccccc3F)ncc2Cl)cc1  73%
27. CCOc1cccc2cc(-c3cn4c(n3)sc3ccccc34)c(=O)oc12  72%
28. CCOc1nc(NC(=O)NS(=O)(=O)Oc2ccccc2)nc(-c2ccccc2)n1  70%
29. COc1ccc2cc(CNc3ccccc3)c(=O)n(CC(=O)Nc3ccc(C(C)=O)cc3)c2c1  68%
30. Cc1cc(C)c2c(=O)cc(C(=O)Nc3sc4c(c3C(=O)NCc3cccnc3)CCCC4)oc2c1  68%
31. CCCOC(=O)c1c(NC(=O)c2nc3ncccn3n2)sc(C(=O)OCC)c1C  68%
32. CCC(=O)Nc1ccc(C)cc1-c1nc2ccccc2n(CC(=O)c2ccc(C)cc2)c1=O  68%
33. COc1cccc(NC(=O)Cn2c(=O)n(-c3cccc(OC)c3)c(=O)c3sc4ccccc4c32)c1  65%
34. CCN(CC)S(=O)(=O)c1ccc(OC)c(-n2cnnn2)c1  65%
35. Cc1cccc(-c2noc(CN(C(=O)c3ccccc3Cl)C(C)C)n2)c1  62%
36. COc1ccccc1C(=O)N(Cc1nc(-c2cccc(C)c2)no1)C(C)C  62%
37. COc1ccc(OC(C)C(=O)NCc2nc(-c3cccc(C)c3)no2)cc1 (stereo not drawn)  61%
38. Cc1ccc(-c2noc(CSc3nnc(C)n3-c3ccc(F)cc3)n2)cc1  61%
39. COc1ccc2nc(NC(=O)c3nc(S(=O)(=O)Cc4ccccc4F)ncc3Cl)sc2c1  61%
40. Cc1noc(-c2ccccc2OCC(=O)Nc2cccc([N+](=O)[O-])c2)n1  60%
41. COc1cccc2cc(-c3cn4c(n3)sc3cc(F)ccc34)c(=O)oc12  60%
42. Cc1ccccc1CNCc1c(C(=O)O)c(C)n(Cc2ccc(F)cc2Cl)c1C  59%
43. COc1ccc(C(=O)N2CC(=O)Nc3ccc(F)cc3C2c2ccc(F)cc2)c(OC)c1 (stereo not drawn)  58%
44. CC(=O)c1ccc(NC(=O)COc2ccccc2-c2nc(-c3ccc(C)cc3)no2)cc1  57%
45. Cc1ccccc1-c1noc(-c2ccccc2OCC(=O)Nc2cccc([N+](=O)[O-])c2)n1  51%
46. Cc1cccc(-c2noc(-c3ccccc3OCC(=O)Nc3ccc([N+](=O)[O-])cc3)n2)c1  50%
47. CCC(=O)Nc1ccccc1-c1nc2ccccc2n(CC(=O)c2ccc(C)cc2)c1=O  50%
48. CCS(=O)(=O)N1CCc2cc(C(=O)Nc3cc(C(F)(F)F)ccc3Cl)ccc21  48%
49. CCOCCCNC(=O)c1c(NC(=O)c2cc(=O)c3ccccc3o2)sc2c1CCC2  48%
50. CCC(=O)Nc1ccccc1-c1nc2ccccc2n(CC(=O)Nc2ccc(C)c(C)c2)c1=O  47%

With `Cc1ccc(C)c(NC(=O)C2CCCN2S(=O)(=O)c2ccc3c(c2)n(C)c(=O)c(=O)n3C)c1` (stereo not drawn) the survival was 38% (active).
In the case of `CCOc1ccc(C(=O)N(Cc2nc(-c3cccc(C)c3)no2)C(C)C)cc1`, the survival is reported as 0% (active).
`Cc1cccc(-c2noc(CN(C(=O)COc3ccc(C(C)C)cc3)C(C)C)n2)c1` was tested, and the survival was 11% (active).
For `Cc1cccc(-c2noc(CN(C(=O)COc3ccc(Br)cc3C)C(C)C)n2)c1`, the survival was 45% (active).
`Cc1cccc(-c2noc(CN(C(=O)c3ccc(C)c(C)c3)C(C)C)n2)c1` was tested, and the survival was -3% (active).
For `O=C(COc1ccccc1-c1nc(-c2ccccc2)no1)Nc1cccc([N+](=O)[O-])c1`, the survival was 34% (active).
For `O=C(COc1ccccc1-c1nc(-c2ccccc2)no1)Nc1ccc([N+](=O)[O-])cc1`, the survival was 44% (active).
`O=C(Nc1ccccc1F)c1nc(S(=O)(=O)Cc2ccccc2F)ncc1Cl` was tested, and the survival was -4% (active).
For `CCOc1ccc(NC(=O)c2nc(S(=O)(=O)Cc3ccccc3F)ncc2Cl)cc1`, the survival was 11% (active).
In the case of `CCOc1cccc2cc(-c3cn4c(n3)sc3cc(C)ccc34)c(=O)oc12`, the survival is reported as -4% (active).
With `CCC(=O)Nc1ccccc1-c1nc2ccccc2n(CC(=O)c2ccc(Br)cc2)c1=O` the survival was 29% (active).
For `CCC(=O)Nc1ccccc1-c1nc2ccccc2n(CC(=O)c2ccc(Cl)cc2)c1=O`, the survival was 35% (active).
`CCC(=O)Nc1ccccc1-c1nc2ccccc2n(CC(=O)c2ccc(C)c(C)c2)c1=O` was tested, and the survival was 33% (active).
